Source: PubChem (The Scripps Research Institute Molecular Screening Center)
LYPLA1 counter = LYPLA1 inhibitors, primary screen, counter-screen for PME1 inhibitor project, biochemical, fluorescence polarization, FP-Rh probe ABPP. Acyl-protein thioesterase 1 (Homo sapiens), O75608. recombinant LYPLA1. inhibition, % at 5.9 µM. 0.16% of 320,000 active. AID 2174, 2009;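 active = inhibition above the mean of all tested compounds plus 3 SD, set per campaign, cut at about 14% in these data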;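 also: inhibitors block serine hydrolase probe labeling of LYPLA1 so polarization falls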
Target sequence (O75608 whole entry, looked up): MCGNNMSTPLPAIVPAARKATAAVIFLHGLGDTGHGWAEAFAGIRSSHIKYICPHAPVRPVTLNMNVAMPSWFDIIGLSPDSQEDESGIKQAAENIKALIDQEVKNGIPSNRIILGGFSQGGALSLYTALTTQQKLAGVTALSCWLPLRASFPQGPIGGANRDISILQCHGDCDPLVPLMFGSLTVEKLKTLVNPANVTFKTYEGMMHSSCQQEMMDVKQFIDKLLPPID
Fam108B inh = mouse Fam108B serine hydrolase inhibitors, primary screen, counter-screen for RBBP9 inhibitor project, biochemical, fluorescence polarization; recombinant Fam108B, FP-Rh probe fluorescence polarization; inhibition, % at 9.51 µM; 0.33% of 300,000 active; AID 1947, 2009;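 active = inhibition above the screen mean inhibition plus 3 SD, computed separately per campaign, cut at about 18% in these data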;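 also: inhibitors lower polarization as less probe binds the enzyme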
LYPLA2 inh = LYPLA2 inhibitors, primary screen, counter-screen for PME1 inhibitor project, biochemical, fluorescence polarization, FP-Rh probe ABPP. recombinant LYPLA2. inhibition, % at 5.9 µM. 0.38% of 320,000 active. AID 2177, 2009;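 active = inhibition above the screen-wide mean plus 3 SD, limit set per campaign, cut at about 26% in these data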
PREPL inh = PREPL enzyme inhibitors, primary screen, biochemical, fluorescence polarization; 0.68% of 320,000 active; recombinant PREPL, fluorescence polarization activity-based probe; Prolyl endopeptidase-like (Homo sapiens), Q4J6C6; inhibition, % at 5.96 µM; in the data active = inhibition above about 43%
PME-1 inh = PME-1 inhibitors via competitive probe labeling, primary screen, biochemical, fluorescence polarization, FP-Rh probe, HTS | recombinant PME-1 | inhibition, % at 5.9 µM | 0.53% of 320,000 active | AID 2130, 2009;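 active = inhibition above the campaign mean of all compounds plus 3 SD, cut at about 26% in these data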;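 also: competitive labeling of PME-1 active site by serine hydrolase directed probe; inhibitors block probe labeling so polarization falls and inhibition rises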
Target sequence (Q9Y570 whole entry, looked up): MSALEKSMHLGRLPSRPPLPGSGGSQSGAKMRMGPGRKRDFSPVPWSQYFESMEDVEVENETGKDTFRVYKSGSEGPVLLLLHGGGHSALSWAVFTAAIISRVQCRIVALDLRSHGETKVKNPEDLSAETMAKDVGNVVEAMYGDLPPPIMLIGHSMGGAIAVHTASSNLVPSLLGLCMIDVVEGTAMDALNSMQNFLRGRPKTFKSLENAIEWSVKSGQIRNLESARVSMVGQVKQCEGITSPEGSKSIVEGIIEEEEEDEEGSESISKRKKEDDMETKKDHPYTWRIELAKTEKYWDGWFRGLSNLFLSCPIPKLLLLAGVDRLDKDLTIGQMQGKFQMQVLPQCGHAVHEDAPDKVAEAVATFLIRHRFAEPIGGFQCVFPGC
Fam108b confirm = mouse Fam108b serine hydrolase inhibitors, confirmation, counter-screen for RBBP9 inhibitor project, biochemical, fluorescence polarization, triplicate. shares compounds with Fam108B inh. recombinant Fam108b, FP-Rh probe fluorescence polarization. inhibition, % at 9.51 µM. 44% of 930 active;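 active = inhibition above a limit from the primary screen, the mean over all compounds plus 3 SD, cut at about 19% in these data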;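 also: inhibitors free the probe so polarization falls as inhibition rises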
Fam108b ABPP HTS = inhibition of mouse Fam108b by HTS hits, late-stage follow-up, biochemical, gel-based ABPP, soluble recombinant form | shares compounds with Fam108B inh | fluorophosphonate probe | inhibition, % at 20 µM | 44% of 260 active; in the data active = inhibition above about 40%
Of the large screens only hits and unclear results are named; the others gave an inactive call (follow-up assays come after a bar, where shown). Compounds with a hit are over-represented: about 1.3% of the library has one in this group of screens.

Nc1c(Cl)cc(-c2[nH]c3cc(C(=O)NCCO)ccc3c(=O)c2O)cc1Cl	Fam108B inh 28.6, PME-1 inh 41.5 | Fam108b confirm inactive
COc1ccc(N(CC(=O)N2CCC(C(N)=O)CC2)S(=O)(=O)c2ccccc2)cc1	none
N#Cc1nc(Cc2ccccc2)oc1NCc1cccnc1	none
COc1ccc(/C=N/NC(=O)c2cc(C34CC5CC(CC(C5)C3)C4)[nH]n2)cc1O	Fam108B inh 24.1 | Fam108b confirm inactive
COc1ccc2c(c1)cc(C(=O)N/N=C/c1c(O)c(C(=O)O)cc3ccccc13)n2C	Fam108B inh 43.2, PME-1 inh 49.1 | Fam108b confirm inactive
O=C1CCCC2=C1C(c1cccs1)Nc1ccc3ncccc3c12 (stereo not drawn)	none
c1cnc2ccc3ncccc3c2c1	none
O=C(O)c1cc(N/N=C/c2ccc(-c3ccc(F)cc3)o2)ccc1Cl	none
O=[N+]([O-])c1ccc(S(=O)(=O)Nc2ccc(-c3csc(-c4ccccc4)n3)cc2)cc1	Fam108B inh 24.6 | Fam108b confirm inactive
O=C1C(Nc2ccccc2)=C/C(=N/S(=O)(=O)c2cccs2)c2ccccc21	Fam108B inh 36.0, PME-1 inh 32.4 | Fam108b confirm 56.5
COC(=O)c1c(-c2c(Cl)cccc2Cl)noc1C(=O)NN	none
NC1=NC[C@@H](Cc2ccc(O)cc2)N1CCCCC1CCCCC1	none
Cc1c(C)c2ccc(OCC(=O)Nc3ccccn3)c(C)c2oc1=O	none
COc1ccc(-c2csc(NC(=O)Nc3ccccc3)n2)cc1	Fam108B inh 44.6, PME-1 inh 48.0 | Fam108b confirm inactive
O=C(O)c1ccc(N/N=C/c2ccc(-c3ccc(Cl)cc3Cl)o2)cc1	Fam108B inh 28.4, PME-1 inh 64.0 | Fam108b confirm 22.8
CCc1cccc2cc3c(N)c(C(=O)Nc4ccc(S(=O)(=O)N5CCCC5)cc4)sc3nc12	Fam108B inh 54.2, PME-1 inh 38.4 | Fam108b confirm inactive
Cc1cc(C(=O)O)ccc1-n1c(C)ccc1C	Fam108B inh 24.4 | Fam108b confirm inactive
CCOC(=O)c1ccc[n+](CC(=O)c2ccc(NC(=O)c3ccccc3)cc2)c1	none
O=[N+]([O-])c1ccc2nc(-c3ccc(Cl)cc3)[nH]c2c1	Fam108B inh 19.5 | Fam108b confirm inactive
CN(CCC#N)C(=O)COC(=O)C1c2ccccc2Oc2ccccc21	none
O=C(O)C1=CC(=C(c2ccc(O)c(C(=O)O)c2)c2ccc(O)c(C(=O)O)c2)C=CC1=O	Fam108B inh 52.9, PREPL inh 79.7 | Fam108b confirm 31.5
Oc1c(Br)cc(/C=N/n2c(-c3ccccc3)n[nH]c2=S)c(Br)c1O	Fam108B inh 34.4 | Fam108b confirm 41.2
Cc1ccc2c(c1C)NC(C(=O)O)C1CC=CC21 (stereo not drawn)	Fam108B inh 22.7 | Fam108b confirm inactive
O=C(C[C@H]1C/C=C\CC[C@H](Cc2ccc(F)cc2)C(=O)OC[C@H]2CCCN2C1=O)N[C@H](CO)Cc1ccccc1	none (no result: LYPLA1 counter, Fam108B inh, LYPLA2 inh, PME-1 inh)
Cn1c(O)c(C=NNC(=O)c2cc3ccccc3cc2O)c2ccccc21	none (no result: LYPLA1 counter, Fam108B inh, LYPLA2 inh, PREPL inh, PME-1 inh) | Fam108b ABPP HTS 55.0
O=C(Nc1cc(Cl)ccc1N1CCOCC1)c1ccc(N2CCCCC2)c([N+](=O)[O-])c1	none
CCN(CC)CCNC(=O)CCN1N=C(c2ccccc2)CCC1=O	none
Cc1cccc(-c2nc(Nc3ccc(N4CCOCC4)cc3)c3ccccc3n2)c1	Fam108B inh 20.1 | Fam108b confirm inactive
CCCS(=O)(=O)c1nc(S(=O)(=O)c2ccc(C)cc2)c(N2CCN(CC)CC2)s1	none
COc1cc([N+](=O)[O-])ccc1NC(=O)Nc1ccc2c(c1)OCCO2	Fam108B inh 18.8 | Fam108b confirm inactive
Cc1ccc(OCC(=O)N2CCC3(CC2)CC(=O)c2ccccc2O3)cc1	none
Cc1onc(-c2c(Cl)cccc2Cl)c1NC(=O)NC1CCSC1 (stereo not drawn)	none
CC(C)(C)c1nc2scc(-c3ccc(Cl)cc3)c2c(=O)o1	Fam108B inh 20.8 | Fam108b confirm 19.4
COC(=O)c1ccccc1NC1=C/C(=N\S(=O)(=O)c2cccs2)c2ccccc2C1=O	Fam108B inh 20.2 | Fam108b confirm inactive
CC(C)NC(=O)c1ccc(NC(=O)CC2SC(N3CCCC3)=NC2=O)cc1 (stereo not drawn)	none (no result: Fam108B inh)
Cn1c(C(=O)NN)cc2cc(Oc3ccccc3)ccc21	none
NC(=O)c1ccc(NC(=O)COC(=O)CCN2C(=O)c3ccccc3C2=O)cc1	none (no result: LYPLA1 counter, Fam108B inh, LYPLA2 inh, PME-1 inh)
O=C(NCc1ccco1)c1sc(=S)n2c1[nH]c(=O)c1ccccc12	Fam108B inh 38.2 | Fam108b confirm 33.7 | Fam108b ABPP HTS inactive
COc1cccc(/C=N/NC(=O)c2oc3nc(-c4ccccc4)cc(-c4ccco4)c3c2N)c1	none
Oc1c(Br)cc(C=Nc2ccc3nc(-c4ccccc4)[nH]c3c2)c(O)c1Br	Fam108B inh 33.4, PME-1 inh 35.2 | Fam108b confirm inactive
O=C(Nc1ccc(N2CCCCC2)c(Cl)c1)c1ccc(N2CCOCC2)c([N+](=O)[O-])c1	Fam108B inh 18.6 | Fam108b confirm inactive
C=CCn1c(N2CCN(c3ccc(OC)cc3)CC2)nc2c1c(=O)n(C)c(=O)n2C	none
Cc1ccc(S(=O)(=O)/N=C2/C=C(Sc3ncn[nH]3)C(=O)c3ccccc32)c(C)c1	Fam108B inh 60.1, LYPLA2 inh 31.0, PME-1 inh 35.7 | Fam108b confirm 33.6
Cc1cccc2cc3c(N)c(C(=O)Nc4ccc(N5CCOCC5)cc4)sc3nc12	Fam108B inh 19.9 | Fam108b confirm inactive
COc1ccccc1NC(=O)N1CCc2[nH]c3ccc(F)cc3c2C1	Fam108B inh 21.5 | Fam108b confirm inactive
Cc1ccc(N(CC(=O)NCc2ccc(F)cc2)S(=O)(=O)c2c(C)n[nH]c2C)cc1	none
Cc1cc(C)c2c(c1)NC(C(=O)O)C1CC=CC21 (stereo not drawn)	Fam108B inh 21.3 | Fam108b confirm inactive
COc1cccc(/C=N/NC(=S)Nc2cccc(S(=O)(=O)N(C)C)c2)c1	none
N#Cc1c(Cl)c(Cl)c2nnc(-c3ccc(Br)cc3)n2c1Cl	Fam108B inh 19.3 | Fam108b confirm inactive
COc1ccc(Cl)cc1Nc1nc(-c2sc(NC(=O)C(C)(C)C)nc2C)cs1	none
O=C(CSc1nnc2sc3ccccc3n12)c1ccco1	none
CCCCC(CC)CNC(=O)C1CC=CCC1C(=O)O (stereo not drawn)	none
